# Pol eta inh = DNA polymerase eta (human) inhibition; 1.2% of 390,000 active; Q9Y253; recombinant Pol eta, fluorescent DNA replication assay; AID 588591; Potency, µM (doses to about 114 µM), for the others: at the top dose activity change, negative = inhibition, actives largely listed as inhibitors; also: potency is read from the fitted curve at half-maximal effect; % is scaled to controls: 0 for no effect and ±100 for the full control effect
# Target sequence (Q9Y253 whole entry, looked up): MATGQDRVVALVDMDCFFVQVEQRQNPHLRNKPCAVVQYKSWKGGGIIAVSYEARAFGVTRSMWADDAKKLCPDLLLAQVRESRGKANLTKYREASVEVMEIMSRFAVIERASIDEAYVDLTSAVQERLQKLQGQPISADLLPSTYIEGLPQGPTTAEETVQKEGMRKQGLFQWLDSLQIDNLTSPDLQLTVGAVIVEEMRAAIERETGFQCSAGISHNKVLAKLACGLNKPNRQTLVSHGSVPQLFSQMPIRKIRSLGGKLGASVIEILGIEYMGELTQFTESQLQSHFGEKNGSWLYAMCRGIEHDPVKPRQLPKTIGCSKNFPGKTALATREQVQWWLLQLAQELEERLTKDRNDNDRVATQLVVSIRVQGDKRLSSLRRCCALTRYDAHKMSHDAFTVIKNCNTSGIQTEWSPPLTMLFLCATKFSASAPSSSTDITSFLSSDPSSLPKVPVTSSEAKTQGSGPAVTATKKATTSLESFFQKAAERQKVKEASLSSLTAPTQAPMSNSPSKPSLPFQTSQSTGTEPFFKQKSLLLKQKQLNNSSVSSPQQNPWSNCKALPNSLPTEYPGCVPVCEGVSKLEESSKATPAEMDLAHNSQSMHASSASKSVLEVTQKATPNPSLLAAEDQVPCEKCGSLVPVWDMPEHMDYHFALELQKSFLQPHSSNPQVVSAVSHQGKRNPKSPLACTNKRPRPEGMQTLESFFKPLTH
#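 Pol eta (10 nM) was preincubated with compounds for 15 min at room temperature, after which fluorescent replication substrate (50 nM final) was added to start the reaction. Fluorescence was read kinetically at 0 and 10 min.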
# POLK inh = inhibitors of human DNA polymerase kappa; purified Pol kappa, fluorescent DNA synthesis assay, 10 min; Potency, µM (doses to about 107 µM), for the others: at the highest dose activity, negative = inhibition, most hits filed as inhibitors; 0.53% of 400,000 active; AID 588579; also: potency is read from the fitted curve at half-maximal effect; % is scaled to controls: 0 for no effect and ±100 for the full control effect
#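 Here, compound and 10 nM enzyme are combined for 15 min at room temperature; adding 50 nM substrate (final) starts DNA synthesis, tracked by fluorescence at 0 and 10 min against buffer-only wells.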
# Pol beta inh = DNA polymerase beta (human) inhibition; P06746; Pol beta primer extension/strand displacement, fluorescence kinetic; Potency, µM (titrated, usually from 114 µM), without a hit: top-dose activity change, negative = inhibition, usual class: inhibitors; 1.3% of 340,000 active; also: potency is read from the fitted curve at half-maximal effect; % is scaled to controls: 0 for no effect and ±100 for the full control effect
#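 Human Pol beta at 10 nM; strand-displacement substrate 50 nM final. Compound exposure 15 min at room temperature before start, reaction 10 min at room temperature.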
# WRN helicase inh = blocks human WRN helicase. Q14191. WRN helicase unwinding, fluorescent forked duplex, kinetic. Potency, µM (series often up to 114 µM), for the others: at the highest dose activity change, negative = inhibition, usual class: inhibitors. 0.46% of 360,000 active; also: potency is read from the fitted curve at half-maximal effect; % is scaled to controls: 0 for no effect and ±100 for the full control effect; nearly all actives have a fitted effect of over 55% in size
#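 Kinetic red-fluorescence monitoring (525/598 nm) tracks WRN helicase activity after 100 nM fluorophore-quencher forked duplex and 2 mM ATP are added to 20 nM enzyme pretreated 15 min at room temperature with compound.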
# PI5P4Ka inh = blocks human PI5P4K alpha kinase activity. P48426. PI5P4Kalpha enzyme, ADP-Glo luminescence, 60 min; hits give low values. max response, %. 1.2% of 330,000 active. AID 652105; active = max response of -50% or lower; inconclusive = between -30% and -50%; inactive = -30% or higher; also: value at the top dose of about 77 µM; % is scaled to controls: 0 for no effect and ±100 for the full control effect
#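 ADP-Glo luminescence end-point read after a 60 min room-temperature kinase reaction of PI5P4Kalpha plus substrate, initiated with ATP at 5 microM final. Buffer: 0.038 M HEPES pH 7.4, EGTA, 0.1% CHAPS, 5% DMSO.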
# Pol iota inh = inhibitors of human DNA polymerase iota | Pol iota fluorescent replication assay, 10 min | Potency, µM (doses to about 115 µM), inactives show top-dose activity, negative = inhibition, usual class: inhibitors | AID 588590 | Q9UNA4 | 1% of 390,000 active; also: potency is read from the fitted curve at half-maximal effect
#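 Fluorescent replication assay read twice, at 0 min and 10 min after adding 50 nM (final) substrate. Enzyme (10 nM) and compounds were first incubated 15 min at room temperature; enzyme-free buffer wells were negative controls.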
# Active calls of the source: *; ? = inconclusive; . = no result shown; [ ] = another dose, or the depositor's remark. Rows were chosen to be rich in hits. Some 2.8% of all compounds tested hit in one or more screens of this group. Unless noted, calls follow the shape of the dose curve; as a rule, active = well fitted curve in the direction sought with a large enough effect; inconclusive = small, poorly fitted or top-dose-only effect, or another doubt; inactive = no such curve, though single readings can be large; an effect the other way counts as inactive or inconclusive.
SMILES,Pol eta inh,POLK inh,Pol beta inh,WRN helicase inh,PI5P4Ka inh,Pol iota inh
COc1ccc(N2Cc3cccc(C(=O)NC(C)CCc4ccco4)c3C2=O)cc1 (stereo unspecified),22µM*,?,7.9µM*,35µM*,-11,?
CCOC(=O)C(CC)Sc1nc2c(c(=O)[nH]c(=O)n2C)n1C/C=C(/C)Cl (stereo unspecified),-10%,-6%,15%,-27%,-53*,?
CCCCCCCCCCCCCC(=O)Nc1ccc(/C=C/c2ccnc3ccccc23)cc1,.,-28%,.,.,.,?
C=C1C=C(C(F)F)n2ncc(C(=O)NCc3ccc(OC)cc3)c2N1,.,-13%,.,.,.,13%
Cc1cc(C)cc(-n2c(SCC(=O)NCc3ccc4c(c3)OCO4)nc3ccccc3c2=O)c1,-21%,-24%,-8%,1%,-3,-2%
CC1=C(c2cccc(Cl)c2)S(=O)(=O)NC1=NCc1ccccc1C,-17%,3%,3%,.,.,16%
C=C/C(C)=C/[C@@]1(C)SC(=O)C(C)=C1O,14µM*,.,25µM*,.,.,?
COc1ccc2c(c1)c[n+](C)c1c3cc(OC)c(OC)cc3ccc21,.,.,.,0%,3,.
COc1cc(O)c(C=NN2C(=O)CSC2=S)c(OC)c1,-26%,.,.,-21%,-75*,.
CCOc1ccc(C(=O)c2ccc(OC)c(O)c2O)cc1,.,13µM*,.,.,.,.
OCCN1CCN(c2ncnc3c2ncn3[C@H]2CN(Cc3ccncc3)C[C@@H](CO)O2)CC1,.,.,.,4%,0,.
Cc1c(C(=O)OC(C)C)sc(NC(=O)C2c3ccccc3Oc3ccccc32)c1C(=O)OC(C)C,-15%,?,?,.,.,89µM*
CC(C)c1ccc(Nc2nc3c(S(=O)(=O)c4ccc(Br)cc4)nnn3c3ccsc23)cc1,3%,8%,1%,.,.,?
O=C(Nc1cc(F)cc(F)c1)c1ccc(NCCc2ccccc2)c([N+](=O)[O-])c1,-17%,-15%,2%,-16%[57.1 µM],2,14%
CCc1nc2c(OCCn3cccc3)cccn2c1N(C)C(=O)c1ccc(C)cc1,.,.,.,-6%,-4,.
CSC1=C(C#N)C2(CCCCC2)C(C(=O)Nc2ccccc2)=C(C)N1,-9%,0%,.,-7%,3,-30%
Cc1cc(C)c2c(=O)cc(C(=O)Nc3ccc(S(=O)(=O)N(C)Cc4ccccc4)cc3)oc2c1,-13%,-9%,3%,.,.,25%
O=C(O)/C=C1\NC(=O)c2ccccc21,4%,-10%,13%,2%,-21,-4%
CC1=NN(c2nc(N)nc(/C(C#N)=C/c3ccc([N+](=O)[O-])o3)n2)C(C)(C)C1,18µM*,-29%,.,?,?,?
CCCN1CN=C(Nc2nc3ccccc3o2)NC1,-16%,3%,-7%,-6%,-1,58%
O=C(C[n+]1csc2ccccc21)c1ccc(O)c(O)c1,.,25µM*,.,.,.,14µM*
CN(C)CCOc1ncnc2c1oc1ccccc12,-15%,-3%,17%,3%,.,20%
Cc1cccc(NC(=O)Cn2c(=O)n(CCCCCC(=O)NCc3ccc4c(c3)OCO4)c(=O)c3sccc32)c1,15%,-8%,-6%,.,.,-5%
CCOC(=O)C(=O)Nc1ccc(S(=O)(=O)Nc2ncccn2)cc1,-5%,-13%,89µM*,-5%,.,-11%
COc1ccc(CC(=O)Nc2ccccc2C(=O)N2CCCC2)cc1,-4%,0%,1%,-33%,-5,14%
SMILES,Pol eta inh,POLK inh,Pol beta inh,WRN helicase inh,PI5P4Ka inh,Pol iota inh
COc1ccc(-n2nc3c(N4CCC(C(=O)NCc5ccccc5C)CC4)nnc(C)c3c2C)cc1,4%,-28%,79µM*,-7%[11.6 µM],1,?
CCOC(=O)C1CCN(CC(=O)c2c(C)n(C)c3ccc(OC)cc23)CC1,5%,-22%[60.1 µM],-5%,2%,3,18%
CCOC(=O)c1c(C)oc2c(Cl)cc(NS(=O)(=O)c3ccc(Cl)c(C)c3)cc12,-22%,5%,0%,.,.,19%
O=C(O)CN1C(=O)/C(=C\c2ccccc2OCc2ccccc2)SC1=S,79µM*,.,.,-8%,-15,.
CN1C2C=C3C(C#N)=C(N)C(C#N)(C#N)[C@@H](c4cccc(F)c4)[C@@H]3C1CC2 (stereo partly specified),-11%,-7%,44%,-4%[57.1 µM],2,20µM*
Cc1ccccc1CN1C(=O)CN(S(C)(=O)=O)CC1(C)C(=O)NC(C)C (stereo unspecified),.,.,.,3%,0,.
O=C(COc1ccccc1[N+](=O)[O-])Nc1ccc(NC(=O)c2cc3ccccc3o2)cc1,?,1%,-18%,-33%,-13,?
COCCNc1ccc(-c2nc(-c3ccccn3)no2)cc1[N+](=O)[O-],0%,7%,-28%,.,.,6%
C=CCn1c(COc2ccc(F)cc2)nnc1SCC(=O)NC(=O)NCc1ccco1,?,?,25µM*,-21%[57.1 µM],.,50µM*
COc1ccc(Nc2nc(-c3ccc(C)cc3)nc3ccccc23)c(OC)c1,-1%,-12%[60.1 µM],2%,.,.,-29%
O=C(Nc1ccccc1)Nc1ccc(O)c2ccccc12,-16%,-3%,.,1%,-52*,?
Cc1cc(-c2ccccc2)c2c(=O)[nH][nH]c2n1,-18%,-9%,0%,-20%[57.1 µM],-8,79µM*
CC(=O)N/N=C/c1ccc([N+](=O)[O-])o1,.,-8%[19.4 µM],.,.,.,.
COc1ccc(/C=N/Nc2ccccc2C(=O)O)cc1Cn1cc([N+](=O)[O-])cn1,-2%,-19%,-4%,-18%,?,?
CC(=O)c1cccc(NC(=O)COc2cc3oc(=O)c(CC(C)O)c(C)c3cc2Cl)c1 (stereo unspecified),?,-39%,?,-31%[57.1 µM],-22,56µM*
COCCCCOc1cc2nc(N3CCCN(C)CC3)nc(NC3CCN(C)CC3)c2cc1OC,.,-3%,.,.,.,24%
COc1ccc(C2C(C(C)=O)=C(C)N=c3s/c(=C\c4ccco4)c(=O)n32)c(OC)c1 (stereo unspecified),2%,-32%,35µM*,-12%,-1,?
COc1ccc(CN2CCN(C(=O)c3ccco3)CC2)cc1OC,-10%,-10%,30%,-6%[57.1 µM],-5,57%
Cn1cccc1-c1cc(C(=O)N/N=C/C=C/c2ccccc2)[nH]n1,-5%,?,10µM*,-6%,-24,?
O=C(O)CN1C(=O)/C(=C\c2ccccc2OCc2ccc(F)cc2)SC1=S,?,-27%,?,-10%[11.6 µM],-30,?
Cn1c(O)c(C=NCC2CCNCC2)c(=O)n(C)c1=O,.,.,-9%,.,.,.

# Screens from PubChem BioAssay.
